This is an account of results in PubChem BioAssay AID1942 (Johns Hopkins Ion Channel Center, 2009).

The whole screen tested about 2,400 compounds, of which about 580 (24%) were called active.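 How the source made its calls: active means activity change at or above the mean plus 3 SD of buffer wells without dofetilide, per plate; inactive means the rest.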 These entries were drawn from the full list.

This assay deals with Potassium voltage-gated channel subfamily KQT member 2 (Rattus norvegicus) (UniProt O88943). The assay is described as follows: KCNQ2 potentiation in CHO cells – cell-based, FluxOR thallium flux, counter-screen for hERG block protector project, confirmation (AID 1942).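 Further: normalized value minus buffer-control mean plus three SD of buffer wells.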 As to conditions: FluxOR thallium flux fluorescence, at 10 µM, hits give high values.
Potassium voltage-gated channel subfamily KQT member 2 (Rattus norvegicus), sequence (O88943 whole entry, looked up): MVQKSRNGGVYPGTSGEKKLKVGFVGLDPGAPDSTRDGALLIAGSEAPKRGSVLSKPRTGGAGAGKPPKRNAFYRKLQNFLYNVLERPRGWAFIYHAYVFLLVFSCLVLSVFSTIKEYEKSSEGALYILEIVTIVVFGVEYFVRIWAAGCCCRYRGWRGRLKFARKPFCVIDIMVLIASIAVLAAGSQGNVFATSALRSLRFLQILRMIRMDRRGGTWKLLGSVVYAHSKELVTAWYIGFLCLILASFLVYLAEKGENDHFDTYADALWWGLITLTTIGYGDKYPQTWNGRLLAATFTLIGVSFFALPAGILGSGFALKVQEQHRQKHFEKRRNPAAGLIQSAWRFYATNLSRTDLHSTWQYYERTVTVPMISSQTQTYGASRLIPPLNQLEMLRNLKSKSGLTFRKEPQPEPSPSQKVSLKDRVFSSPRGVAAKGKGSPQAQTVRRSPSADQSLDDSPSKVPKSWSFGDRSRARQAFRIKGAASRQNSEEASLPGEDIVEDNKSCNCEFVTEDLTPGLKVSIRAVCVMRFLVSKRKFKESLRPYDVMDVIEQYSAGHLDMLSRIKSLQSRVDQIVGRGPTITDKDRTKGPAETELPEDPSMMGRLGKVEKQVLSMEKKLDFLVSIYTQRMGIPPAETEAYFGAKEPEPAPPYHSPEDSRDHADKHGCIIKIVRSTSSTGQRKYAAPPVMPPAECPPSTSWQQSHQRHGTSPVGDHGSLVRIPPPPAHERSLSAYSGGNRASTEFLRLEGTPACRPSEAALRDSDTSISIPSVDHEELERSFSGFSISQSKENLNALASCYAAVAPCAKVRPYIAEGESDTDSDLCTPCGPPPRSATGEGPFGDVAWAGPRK
Take `COc1ccc(NC(=O)C(=O)NNC(=O)COc2ccc(OC)cc2)cc1`: the activity change, less the hit threshold is -24.3% (inactive).

With `O=c1c2cc(Cl)ccc2nc(-c2ccccc2)n1O`, the activity change, less the hit threshold was 27.1% (active).

Turning to `O=C(CN1CCCCCC1)Nc1ccc(Oc2ccccc2)cc1`, the activity change, less the hit threshold is -20.3% (inactive).

As to `COc1cccc(C(=O)NC(=S)Nn2cnnc2)c1OC`, the activity change, less the hit threshold is -19.6% (inactive).

As for `Cc1ccc(N2C(=O)c3ccccc3C2(O)c2ncc[nH]2)cc1` (stereo unspecified), the activity change, less the hit threshold was -19.5% (inactive).

In the case of `NC(=O)c1nn2c(C(F)(F)F)cc(-c3ccccc3)nc2c1Br`, the activity change, less the hit threshold was -18.2% (inactive).

Regarding `CNC(=O)c1c(O)c2cccc3c2n(c1=O)CC3`, the activity change, less the hit threshold was -22.2% (inactive).

Take `CN(C)C(=O)c1ccc(NC(=O)c2cncc(Br)c2)cc1`: the activity change, less the hit threshold was -12% (inactive).

As to `CCCn1c(=S)[nH]c2sc3c(c2c1=O)CCCC3`, the activity change, less the hit threshold was 72% (active).

For `CC(C)Sc1nc2ccccc2n2cnnc12`, the activity change, less the hit threshold is -12.8% (inactive).

Consider `CCOC(=O)c1c(NC(=O)CN2CCN(C(=O)c3ccco3)CC2)sc2c1CCCC2`, for which the activity change, less the hit threshold was 17.6% (active).

As for `Cc1nn(CCC(=O)NNC(=S)Nc2ccc(F)cc2)c(C)c1[N+](=O)[O-]`, the activity change, less the hit threshold was -18.9% (inactive).

In the case of `COc1ccc(OCC(=O)Nc2c3c(nn2-c2ccc(OC)cc2)CS(=O)(=O)C3)cc1`, the activity change, less the hit threshold was -16.4% (inactive).

`COc1ccc(C2N=C(c3ccccc3)C(C)(C)N2O)cc1` (stereo unspecified): the activity change, less the hit threshold is -18.6% (inactive).

`COc1ccc(NC(=O)c2cc(S(=O)(=O)N3CCOCC3)ccc2N2CCOCC2)cc1`: the activity change, less the hit threshold was -16.6% (inactive).

For the compound `O=c1c2cc(Cl)ccc2nc(-c2ccc(Cl)c(Cl)c2)n1O`, the activity change, less the hit threshold is 127% (active).

With `CCC(C)(C(=O)NC1CCCC1)N(C(=O)c1ccccn1)c1ccccc1` (stereo unspecified), the activity change, less the hit threshold is -13% (inactive).

As for `Cc1cccc(NC(=O)COc2coc(CN3CCN(c4ccccc4)CC3)cc2=O)c1`, the activity change, less the hit threshold is -22.1% (inactive).

Regarding `C/C(=C\C(=O)c1ccncc1)Nc1ccccc1O`, the activity change, less the hit threshold was -11.7% (inactive).

For the compound `CSc1nc(-c2ccco2)cc(C(F)(F)F)c1C#N`, the activity change, less the hit threshold was -9.1% (inactive).

On to `O=c1cc(-c2ccccc2)nc2c(-c3ccccc3)c(C(F)(F)F)[nH]n12`, for which the activity change, less the hit threshold was 59.6% (active).

In the case of `Cc1cc(C)cc(N(C(=O)c2cc3ccccc3oc2=O)C2C=CS(=O)(=O)C2)c1` (stereo unspecified), the activity change, less the hit threshold is -12.7% (inactive).

Turning to `O=C(NC(=S)Nc1cc(C(F)(F)F)ccc1Cl)c1ccccc1`, the activity change, less the hit threshold is -6.4% (inactive).

For `COc1cccc(C(=O)NNC(=O)C(=O)Nc2ccc(C)cc2)c1`, the activity change, less the hit threshold is 78.3% (active).

As for `CC1=CCC[C@@H]2[C@@](C)(CC/C(C)=C/C(=O)O)[C@H](C)CC[C@@]12C`, the activity change, less the hit threshold was -3.2% (inactive).

For `O=C(Nc1ccccc1C(=O)O)c1cccc(NC(=O)c2ccccc2Br)c1`, the activity change, less the hit threshold is -16% (inactive).

As to `O=C(N/N=C/c1cc(Cl)ccc1O)c1ccccc1Br`, the activity change, less the hit threshold is 6.8% (active).

For `COc1cccc(CN(C)CC2CCCN(CCc3ccc(Cl)cc3)C2)c1OC` (stereo unspecified), the activity change, less the hit threshold was -26.8% (inactive).

As for `COc1ccc(NC(=S)Nc2ccccn2)cc1`, the activity change, less the hit threshold was -16.1% (inactive).

Take `O=C(Nc1ccccc1C(=O)O)c1cncc(Br)c1`: the activity change, less the hit threshold is -3% (inactive).

For `CC1=[N+]([O-])C(C)(C)C(c2ccc(Br)cc2)=[N+]1[O-]`, the activity change, less the hit threshold was 7.3% (active).
